Bioassay records: PubChem BioAssay, Johns Hopkins Ion Channel Center
The list is not random: actives were taken first. Their share in the collection is about 1.6%.
KCNQ2 block: blocks the rat KCNQ2 potassium channel. O88943. CHO-K1 KCNQ2, FluxOR thallium flux, 20 min; active compounds read low. B-score at 10 µM. hit rate 1.1% among 310,000. AID 2156;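 active = fluorescence ratio B-score at most minus 3 library SDs, with starting brightness B-score within 2 library SDs, cut at about -5.5 in these data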
KCNQ2 pot: potentiators of rat KCNQ2 potassium channel. O88943. CHO-K1 KCNQ2, FluxOR thallium flux fluorescence; active compounds read high. B-score at 10 µM. hit rate 0.54% among 310,000. AID 2239;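 active = fluorescence ratio B-score at least 3 SD of library B-scores, with initial fluorescence B-score within 3 of them, cut at about 5.3 in these data; same plate scores as AID 2156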;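 note: B-score of peak minus minimum over baseline fluorescence ratio after K+ and Tl+ stimulus; positive B-score means potentiation of KCNQ2 with more thallium influx and brighter signal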
The depositor's hits bear a star; i = inactive; . = no result given.

SMILES	KCNQ2 block	KCNQ2 pot
CSCCC(NC(=O)c1ccccc1Cl)C(=O)N1CCN(C(c2ccccc2)c2ccccc2)CC1 (centres undefined)	-7.2*	-7.2
Cc1cc(C)c(NC(=O)CN(c2ccccc2)S(=O)(=O)N(C)C)c(C)c1	-5.6*	-5.6
CCOc1ccc(C(C)NC(=O)C2CCCC2)cc1 (centres undefined)	i	1.5
Cc1ccc(C(=O)Nn2c(N)c(S(=O)(=O)c3ccc(C)cc3)c3nc4ccccc4nc32)cc1	i	0.47
O=C(CCC(=O)c1cccs1)NCc1cccc(C(F)(F)F)c1	-6.4*	-6.4
O=[N+]([O-])c1cc(Cl)ccc1N1CCCCC1	i	0.75
C=CCN1C(=O)c2ccccc2NC1c1ccc(Br)s1 (centres undefined)	i	1.2
COc1cc(OC)c(OC)cc1CN1CCN(Cc2ccco2)CC1	i	.
O=S(=O)(c1ccc(Cl)c(NC(=S)Nc2ccccc2N2CCOCC2)c1)N1CCOCC1	i	0.82
CCCN1CCC(NCC(C)c2ccccc2)CC1 (centres undefined)	i	0.07
O=C(c1cccc(F)c1)N1CCN(C(=O)C(c2ccccc2)c2ccccc2)CC1	i	.
CCN1C(c2ccccc2)C(C)C(=O)C(C)C1c1ccccc1 (centres undefined)	-8.4*	-8.4
CSc1ccc(CN(C)C(=O)CNC(=O)c2sc3ccccc3c2Cl)cc1	i	.
COc1ccc(-c2csc(N3CCN(c4cc(C)nc5ccccc45)CC3)n2)cc1OC	-6.3*	-6.3
O=[N+]([O-])c1cc(O)c2ncccc2c1	i	10*
COC(=O)c1cc(=O)n(Cc2ccc(F)cc2)c(=Nc2ccccc2)s1	-5.8*	-5.8
Cc1ccccc1NC1=NC(=S)N(c2ccccc2)C12CCCCC2	i	5.5*
Cc1cccc(C(=O)NNC(=O)c2ccccc2)c1	i	0.1
COC(=O)c1cc(-c2ccc(OC)c(OC)c2)c2c(=O)[nH]c(=O)n(C)c2n1	i	.
CC(C)=CC(=O)N1CCC(N2CCC(C(=O)NCC3CCCO3)CC2)CC1 (centres undefined)	i	1.2
CC1Sc2ccc(S(=O)(=O)CCC(=O)Nc3ccccn3)cc2NC1=O (centres undefined)	i	0.73
CCOc1ccc(CCNC(=O)CSC(=S)N2CCCC2)cc1OCC	i	0.04
O=C(NC(=S)Nc1ccccn1)c1cccc([N+](=O)[O-])c1	i	0.7
CCCn1c(=O)c(C(=O)NCc2ccccc2Cl)c(O)c2ccccc21	i	.
N#Cc1c(N2CCCC2)ccc(Br)c1Cl	i	0.01
SMILES	KCNQ2 block	KCNQ2 pot
Cc1cccc(NC(=O)N2CCCC(CNC(=O)c3ccccc3Cl)C2)c1C (centres undefined)	-8.2*	-8.2
COCC(=O)N1CCC(Oc2ccc(C(=O)N(C)C(C)c3ccon3)cc2)CC1 (centres undefined)	i	0.12
CCOC(=O)Cn1c(=NC(=O)CSC(C)=O)sc2cc(OC)ccc21	i	.
C=CCNCC(O)COc1ccc(C(C)=O)cc1OC (centres undefined)	i	0.02
COc1ccccc1NS(=O)(=O)c1cc(NC(=O)CCc2nc3ccccc3c(=O)[nH]2)ccc1C	i	1.8
Cc1ccc(C)c(N2CCN(C(=O)CCCOc3cc(=O)n(C)c4ccccc34)CC2)c1	-6.4*	-6.4
COc1cccc(CNC(=O)C2=C(C)C(=O)OC23CCC(C)CC3)c1 (centres undefined)	-6.9*	-6.9
COc1cccc(CN2CC(C(=O)NC3CCCCCC3)CCC2=O)c1 (centres undefined)	i	0.03
COc1ccc(S(=O)(=O)NCC2CCCN(C(=O)CSC)C2)cc1 (centres undefined)	i	0.84
CCOc1ccc(C(=O)CCN2CCCCCC2)cc1	-6.6*	-6.6
C/C(=C\C(=O)c1ccc(Br)cc1)Nc1cccc(Cl)c1	-6.2*	-6.2
CC(c1cccs1)N(Cc1ccco1)C(=O)Nc1ccc(Cl)c(Cl)c1 (centres undefined)	-13*	-13
COc1ccccc1N1CCN(c2ccc3cc(S(=O)(=O)N4CCCCC4)ccc3n2)CC1	-5.6*	-5.6
Clc1ccc(CN2CCC(Cc3ccccc3)CC2)cc1	i	.
COc1ccc(CNC(=O)CSc2nnc(NC(=O)c3ccccc3F)s2)cc1	i	0.54
CNC(=O)c1ccccc1NC(=O)C1CC(=O)N(C(C)C)C1 (centres undefined)	i	0.42
COc1cccc(/C=C/C(=O)NCC2CCCCC2)c1	i	.
O=C(Nc1ccc(N2CCOCC2)cc1)c1cc(-c2ccncc2)nc2ccccc12	i	.
CN(C)c1ccc(-c2c(-c3ccc4c(c3)OCO4)noc2-c2ccsc2)cn1	-5.9*	-5.9
CC1C(=O)N2CCCc3cc(NC(=O)COc4ccc(Cl)cc4)cc1c32 (centres undefined)	i	1.3
COc1cc(NS(=O)(=O)c2c(C)[nH]c(C)c2C(=O)N2CCCCC2)cc(OC)c1OC	i	0.29
C=CCn1c(SCC(=O)N(C)C2CCS(=O)(=O)C2)nnc1-c1ccccc1 (centres undefined)	i	.
CCN(CC(=O)Nc1c(F)cccc1F)C(=O)C1CCN(S(=O)(=O)c2ccc(C)c(C)c2)CC1	i	0.11
CC1(C)CC(NC(=O)C23CCC(C)(C2Br)C3(C)C)CC(C)(C)N1 (centres undefined)	i	.
